# Test results taken from PubChem BioAssay AID1159580 (chemical genetic matrix, 2015).
# The campaign covered roughly 5,500 compounds. About 2,000 (36%) were called active. Inconclusive results (about 18%) are left out. This is one part of the list. Values without a mark were called inactive. Rule as the data show it: active = normalized growth mostly below about 0.91 (no sharp cut-off); inconclusive = no clear call, values can overlap the other calls; inactive = mostly above about 0.92.
# Experiment: chemical genetic growth profiling, strain panel (AID 1159580);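 also: tested at 20 µM; growth read once vehicle control cultures reached saturation at 30 °C; 1 = growth at the plate median or of vehicle wells; lower values mean less growth of the strain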
# Conditions: growth OD
# [1] = S. cerevisiae deletion strains, locus YAL013W, strain DEP1, stronger effect = lower value
# [2] = S. cerevisiae deletion strains, locus YBR229C, strain ROT2, stronger effect = lower value
# [3] = S. cerevisiae deletion strains, locus YCL061C, strain MRC1, stronger effect = lower value
# [4] = S. cerevisiae deletion strains, locus YDL101C, strain DUN1, stronger effect = lower value
# [5] = S. cerevisiae deletion strains, locus YDR150W, strain NUM1, stronger effect = lower value
# [6] = S. cerevisiae deletion strains, locus YEL061C, strain CIN8, stronger effect = lower value
# [7] = S. cerevisiae deletion strains, locus YGR078C, strain PAC10, stronger effect = lower value
# [8] = S. cerevisiae deletion strains, locus YHR030C, strain SLT2, stronger effect = lower value
# [9] = S. cerevisiae deletion strains, locus YHR087W, strain rtc3, stronger effect = lower value
# [10] = S. cerevisiae deletion strains, locus YJR043C, strain POL32, stronger effect = lower value
# [11] = S. cerevisiae deletion strains, locus YJR075W, strain HOC1, stronger effect = lower value
# [12] = S. cerevisiae deletion strains, locus YLR039C, strain RIC1, stronger effect = lower value
# [13] = S. cerevisiae deletion strains, locus YLR058C, strain SHM2 (second series), stronger effect = lower value
# [14] = S. cerevisiae deletion strains, locus YLR085C, strain ARP6, stronger effect = lower value
# [15] = S. cerevisiae deletion strains, locus YLR262C, strain YPT6, stronger effect = lower value
# [16] = S. cerevisiae deletion strains, locus YML094W, strain GIM5, stronger effect = lower value
# [17] = S. cerevisiae deletion strains, locus YMR219W, strain ESC1, stronger effect = lower value
# [18] = S. cerevisiae deletion strains, locus YMR263W, strain SAP30, stronger effect = lower value
# [19] = S. cerevisiae deletion strains, locus YNL153C, strain GIM3, stronger effect = lower value
# [20] = S. cerevisiae deletion strains, locus YNL298W, strain CLA4 (second series), stronger effect = lower value
# [21] = S. cerevisiae deletion strains, locus YNL322C, strain KRE1, stronger effect = lower value
# [22] = S. cerevisiae deletion strains, locus YNR030W, strain Alg12, stronger effect = lower value
# [23] = S. cerevisiae deletion strains, locus YOL006C, strain TOP1, stronger effect = lower value
# [24] = S. cerevisiae deletion strains, locus YPL055C, strain LGE1, stronger effect = lower value
# [25] = S. cerevisiae deletion strains, locus YPL241C, strain CIN2, stronger effect = lower value
# [26] = S. cerevisiae deletion strains, locus YPR135W, strain CTF4, stronger effect = lower value
# [27] = S. cerevisiae strains, strain wild type, stronger effect = lower value
# [28] = S. cerevisiae deletion strains, locus YDL134C, strain PPH21, stronger effect = lower value
structure (smiles),measurement,setting,value
CSc1cccc(NC(=S)N=CN(C)C)c1,normalized growth,[1],0.977
same,normalized growth,[2],1.01
same,normalized growth,[3],0.954
same,normalized growth,[4],0.944
same,normalized growth,[5],0.974
same,normalized growth,[6],0.997
same,normalized growth,[7],0.977
same,normalized growth,[8],0.882
same,normalized growth,[9],1.12 [resistant] (active)
same,normalized growth,"S. cerevisiae deletion strains, locus YJL187C, strain SWE1, stronger effect = lower value",0.988
same,normalized growth,[10],0.961
same,normalized growth,[11],1.05
same,normalized growth,[12],0.73 (active)
same,normalized growth,[13],1.03
same,normalized growth,[14],0.618 (active)
same,normalized growth,[15],0.932
same,normalized growth,[16],0.96
same,normalized growth,[17],1
same,normalized growth,[18],0.983
same,normalized growth,"S. cerevisiae deletion strains, locus YNL128W, strain TEP1, stronger effect = lower value",0.962
same,normalized growth,[19],0.963
same,normalized growth,[20],0.798 (active)
same,normalized growth,[21],1
same,normalized growth,[22],0.958
same,normalized growth,[23],0.393 (active)
same,normalized growth,[24],1.02
same,normalized growth,[25],0.898
same,normalized growth,[26],0.787
same,normalized growth,[27],0.933
COc1ccc(CCNc2ccc(C(F)(F)F)cc2N)cc1OC,normalized growth,[1],1
same,normalized growth,[2],0.998
same,normalized growth,[3],1
same,normalized growth,[4],0.974
same,normalized growth,[28],1.02
same,normalized growth,[5],0.911
same,normalized growth,[6],1.02
same,normalized growth,[7],0.985
same,normalized growth,[8],0.903
same,normalized growth,[9],1.04
same,normalized growth,[10],0.996
same,normalized growth,[11],1.02
same,normalized growth,[12],0.988
same,normalized growth,[13],1.01
same,normalized growth,[14],0.961
same,normalized growth,[15],0.946
same,normalized growth,[16],0.972
same,normalized growth,[17],0.994
same,normalized growth,[18],0.918
same,normalized growth,[19],0.988
same,normalized growth,[20],0.966
same,normalized growth,[21],1.01
same,normalized growth,[22],0.974
same,normalized growth,[23],1.01
same,normalized growth,[24],0.893
same,normalized growth,[25],0.93
same,normalized growth,[26],0.842
same,normalized growth,[27],1.01
COc1ccccc1Oc1ccc(C(F)(F)F)cc1NC(=O)NC(=O)c1ccccc1F,normalized growth,[1],0.997
same,normalized growth,[2],1
same,normalized growth,[3],0.972
same,normalized growth,[4],0.968
same,normalized growth,[28],0.984
same,normalized growth,[5],1.02
same,normalized growth,[6],0.979
same,normalized growth,[7],0.979
same,normalized growth,[8],1
same,normalized growth,[9],1.06
same,normalized growth,[10],0.984
same,normalized growth,[11],1.02
same,normalized growth,[12],0.964
same,normalized growth,[13],1
same,normalized growth,[14],1.02
same,normalized growth,[15],1.02
same,normalized growth,[16],1.02
same,normalized growth,[17],0.994
same,normalized growth,[18],1.01
same,normalized growth,[19],1
same,normalized growth,[20],0.958
same,normalized growth,[21],0.995
same,normalized growth,[22],1.03
same,normalized growth,[23],0.966
same,normalized growth,[24],1.04
same,normalized growth,[25],0.992
same,normalized growth,[26],0.957
same,normalized growth,[27],0.974
Cc1cc(Oc2ccc(C(F)(F)F)cc2NS(C)(=O)=O)cc(C)c1Cl,normalized growth,"S. cerevisiae deletion strains, locus YAR019C, strain CDC15, stronger effect = lower value",0.992
same,normalized growth,"S. cerevisiae deletion strains, locus YBL105C, strain PKC1, stronger effect = lower value",0.988
same,normalized growth,"S. cerevisiae deletion strains, locus YBR135W, strain CKS1, stronger effect = lower value",0.995
same,normalized growth,"S. cerevisiae deletion strains, locus YBR136W, strain MEC1, stronger effect = lower value",0.991
same,normalized growth,"S. cerevisiae deletion strains, locus YBR160W, strain CDC28, stronger effect = lower value",0.988
same,normalized growth,"S. cerevisiae deletion strains, locus YDL017W, strain CDC7, stronger effect = lower value",0.982
same,normalized growth,"S. cerevisiae deletion strains, locus YDL028C, strain MPS1, stronger effect = lower value",0.998
same,normalized growth,[4],0.979
same,normalized growth,"S. cerevisiae deletion strains, locus YDL108W, strain KIN28, stronger effect = lower value",0.995
same,normalized growth,"S. cerevisiae deletion strains, locus YDL132W, strain cdc53, stronger effect = lower value",0.989
same,normalized growth,"S. cerevisiae deletion strains, locus YDL214C, strain PRR2, stronger effect = lower value",0.961
same,normalized growth,"S. cerevisiae deletion strains, locus YDR052C, strain DBF4, stronger effect = lower value",0.996
same,normalized growth,"S. cerevisiae deletion strains, locus YDR054C, strain cdc34, stronger effect = lower value",0.995
same,normalized growth,"S. cerevisiae deletion strains, locus YDR226W, strain ADK1, stronger effect = lower value",0.979
same,normalized growth,"S. cerevisiae deletion strains, locus YDR477W, strain SNF1, stronger effect = lower value",0.978
same,normalized growth,"S. cerevisiae deletion strains, locus YER123W, strain YCK3, stronger effect = lower value",0.95
same,normalized growth,"S. cerevisiae deletion strains, locus YER133W, strain GLC7, stronger effect = lower value",0.974
same,normalized growth,"S. cerevisiae deletion strains, locus YFL009W, strain cdc4, stronger effect = lower value",0.995
same,normalized growth,"S. cerevisiae deletion strains, locus YFL029C, strain CAK1, stronger effect = lower value",0.981
same,normalized growth,"S. cerevisiae deletion strains, locus YFR003C, strain YPI1, stronger effect = lower value",0.986
same,normalized growth,"S. cerevisiae deletion strains, locus YFR019W, strain FAB1, stronger effect = lower value",0.984
same,normalized growth,"S. cerevisiae deletion strains, locus YFR028C, strain CDC14, stronger effect = lower value",0.995
same,normalized growth,"S. cerevisiae deletion strains, locus YGR040W, strain KSS1, stronger effect = lower value",0.985
same,normalized growth,"S. cerevisiae deletion strains, locus YGR052W, strain FMP48, stronger effect = lower value",0.986
same,normalized growth,"S. cerevisiae deletion strains, locus YGR092W, strain DBF2, stronger effect = lower value",0.889
same,normalized growth,[8],0.802 (active)
same,normalized growth,"S. cerevisiae deletion strains, locus YHR079C, strain IRE1, stronger effect = lower value",0.873
same,normalized growth,"S. cerevisiae deletion strains, locus YHR082C, strain KSP1, stronger effect = lower value",1.03
same,normalized growth,"S. cerevisiae deletion strains, locus YHR205W, strain SCH9, stronger effect = lower value",0.902
same,normalized growth,"S. cerevisiae deletion strains, locus YIL147C, strain SLN1, stronger effect = lower value",0.993
same,normalized growth,"S. cerevisiae deletion strains, locus YJL095W, strain BCK1, stronger effect = lower value",0.891
same,normalized growth,"S. cerevisiae deletion strains, locus YJL128C, strain PBS2, stronger effect = lower value",0.947
same,normalized growth,"S. cerevisiae deletion strains, locus YJL157C, strain FAR1, stronger effect = lower value",0.963
same,normalized growth,"S. cerevisiae deletion strains, locus YJR016C, strain ILV3, stronger effect = lower value",0.986
same,normalized growth,"S. cerevisiae deletion strains, locus YJR066W, strain TOR1 (second series), stronger effect = lower value",0.928
same,normalized growth,"S. cerevisiae deletion strains, locus YJR066W, strain TOR1, stronger effect = lower value",1.01
same,normalized growth,"S. cerevisiae deletion strains, locus YKL048C, strain ELM1, stronger effect = lower value",0.985
same,normalized growth,"S. cerevisiae deletion strains, locus YKL067W, strain YNK1, stronger effect = lower value",0.957
same,normalized growth,"S. cerevisiae deletion strains, locus YKL101W, strain HSL1, stronger effect = lower value",0.961
same,normalized growth,"S. cerevisiae deletion strains, locus YKL193C, strain SDS22, stronger effect = lower value",0.989
same,normalized growth,"S. cerevisiae deletion strains, locus YKL203C, strain TOR2, stronger effect = lower value",1.02
same,normalized growth,"S. cerevisiae deletion strains, locus YLR113W, strain HOG1, stronger effect = lower value",0.75 (active)
same,normalized growth,"S. cerevisiae deletion strains, locus YLR133W, strain CKI1, stronger effect = lower value",0.96
same,normalized growth,"S. cerevisiae deletion strains, locus YLR403W, strain SFP1, stronger effect = lower value",0.939
same,normalized growth,"S. cerevisiae deletion strains, locus YML070W, strain DAK1, stronger effect = lower value",0.931
same,normalized growth,"S. cerevisiae deletion strains, locus YMR001C, strain CDC5, stronger effect = lower value",0.989
same,normalized growth,"S. cerevisiae deletion strains, locus YMR205C, strain PFK2 (second series), stronger effect = lower value",0.972
same,normalized growth,"S. cerevisiae deletion strains, locus YMR277W, strain FCP1, stronger effect = lower value",0.991
same,normalized growth,"S. cerevisiae deletion strains, locus YNL006W, strain LST8, stronger effect = lower value",0.983
same,normalized growth,"S. cerevisiae deletion strains, locus YNL020C, strain ARK1, stronger effect = lower value",0.914
same,normalized growth,"S. cerevisiae deletion strains, locus YNL161W, strain CBK1, stronger effect = lower value",0.985
same,normalized growth,"S. cerevisiae deletion strains, locus YNL183C, strain NPR1, stronger effect = lower value",0.981
same,normalized growth,"S. cerevisiae deletion strains, locus YNL207W, strain RIO2, stronger effect = lower value",0.987
same,normalized growth,"S. cerevisiae deletion strains, locus YNL222W, strain SSU72, stronger effect = lower value",0.996
same,normalized growth,"S. cerevisiae deletion strains, locus YNL307C, strain MCK1 (second series), stronger effect = lower value",0.939
same,normalized growth,"S. cerevisiae deletion strains, locus YOL078W, strain AVO1, stronger effect = lower value",0.995
same,normalized growth,"S. cerevisiae deletion strains, locus YOL136C, strain PFK27, stronger effect = lower value",0.939
same,normalized growth,"S. cerevisiae deletion strains, locus YOR061W, strain CKA2, stronger effect = lower value",0.923
same,normalized growth,"S. cerevisiae deletion strains, locus YOR119C, strain RIO1, stronger effect = lower value",1.04
same,normalized growth,"S. cerevisiae deletion strains, locus YOR231W, strain MKK1, stronger effect = lower value",0.902
same,normalized growth,"S. cerevisiae deletion strains, locus YOR329C, strain SCD5, stronger effect = lower value",0.984
same,normalized growth,"S. cerevisiae deletion strains, locus YPL031C, strain PHO85, stronger effect = lower value",0.971
same,normalized growth,"S. cerevisiae deletion strains, locus YPL153C, strain RAD53, stronger effect = lower value",0.981
same,normalized growth,"S. cerevisiae deletion strains, locus YPL204W, strain HRR25, stronger effect = lower value",0.947
same,normalized growth,"S. cerevisiae deletion strains, locus YPL209C, strain IPL1, stronger effect = lower value",0.987
same,normalized growth,"S. cerevisiae deletion strains, locus YPL256C, strain CLN2, stronger effect = lower value",0.827 (active)
same,normalized growth,"S. cerevisiae deletion strains, locus YPR025C, strain CCL1, stronger effect = lower value",0.993
same,normalized growth,"S. cerevisiae deletion strains, locus YPR106W, strain ISR1, stronger effect = lower value",0.985
same,normalized growth,"S. cerevisiae deletion strains, locus YPR111W, strain DBF20, stronger effect = lower value",0.973
same,normalized growth,"S. cerevisiae deletion strains, strain NNK1, stronger effect = lower value",0.984
same,normalized growth,"S. cerevisiae deletion strains, strain TSCII, stronger effect = lower value",0.993
